In PubChem BioAssay (NCI):
The panel holds about 83,000 compounds, 20% with a hit somewhere; the sample as a whole holds those more often.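 Method: cells in 96-well plates; compound added at one concentration; 48 h incubation; percent growth measured; values under 10 scored active.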 Unmarked numbers belong to inactive results. Calls of active or inactive are those of the source.

Columns and labels:
Assay in all cases: NCI-60 one-dose screen, 48 h (100 = growth as untreated, 0 = no growth, -100 = all killed)
Conditions in all cases: 10 µM unless noted
HCT-15 colon = test system: HCT-15 colon
HT29 colon = test system: HT29 colon
SNB-75 CNS = test system: SNB-75 CNS
SNB-19 CNS = test system: SNB-19 CNS
U251 CNS = test system: U251 CNS
PC-3 prostate = test system: PC-3 prostate
SK-MEL-5 melanoma = test system: SK-MEL-5 melanoma
UACC-62 melanoma = test system: UACC-62 melanoma
LOX IMVI melanoma = test system: LOX IMVI melanoma
SK-MEL-28 melanoma = test system: SK-MEL-28 melanoma

Compound | growth (HCT-15 colon) | growth (HT29 colon) | growth (SNB-75 CNS) | growth (SNB-19 CNS) | growth (U251 CNS) | growth (PC-3 prostate) | growth (SK-MEL-5 melanoma) | growth (UACC-62 melanoma) | growth (LOX IMVI melanoma) | growth (SK-MEL-28 melanoma)
O=C(O)COc1ccc(Cl)c(Cl)c1 | 111% | 112% | 107% | 117% | 108% | 100% | 105% | 104% | 97.9% | 116%
C=C1CC[C@@H]2[C@](C)(COC(C)=O)[C@H](OC(C)=O)CC[C@@]2(C)[C@@H]1CC(Nc1ccc(S(=O)(=O)NC(C)=O)cc1)C1=CCOC1=O (stereo not given in full) | -49.5% (active) | -69.9% (active) | 26.3% | 23% | -65.5% (active) | 0.695% (active) | 7.36% (active) | -12.5% (active) | -85.8% (active) | -36.6% (active)
Cc1n[nH]c2ccc(Br)cc2c1=O | 100% | 98.3% | 102% | 109% | 100% | 90.9% | 97.4% | 112% | 101% | 113%
CN1CCN(CC(=O)Nc2ccc3ncnc(Nc4ccc(Oc5cccc(C(F)(F)F)c5)c(Cl)c4)c3c2)CC1 | -12.2% (active) | -19.2% (active) | 68.8% | 28.5% | 0.145% (active) | 42.9% | -58% (active) | -28.8% (active) | -94.6% (active) | -89% (active)
Cc1nc2c(c(=O)[nH]1)C(c1ccccc1)c1ccc3ccccc3c1O2 (stereo not given) | 23.4% | 84.5% | 13.1% | 30.8% | 26.1% | 19.7% | 36.8% | 30.4% | 35.2% | 57.7%
CC1=C2[C@@H](CC1)[C@]1(C)O[C@@](c3ccccc3)(C[C@H]1OC(=O)CO)[C@H]2OC(=O)/C=C/c1ccccc1 | 92.6% | 87.2% | -50.7% (active) | 96.1% | 88.4% | 63.2% | 88.9% | 79% | 82.1% | 117%
CCN1C(=O)N(CC)C2C1NN=c1s/c(=C3\C(=O)N(CC(C)C)c4ccccc43)c(=O)n12 (stereo not given) | 12.5% | 2.25% (active) | 14.9% | 28% | 12.1% | 27.7% | 14.9% | 27.7% | 24.7% | 51%
CCSc1oc(C)nc1[P+](c1ccccc1)(c1ccccc1)c1ccccc1 | 92.1% | 16.7% | 35.1% | 19.3% | 20.2% | 19.6% | 1.8% (active) | 28.7% | 25.7% | 65.5%
O=C(Cc1ccc(/C=C/C(=O)c2ncc[nH]2)cc1)Nc1cc(C(F)(F)F)cc(C(F)(F)F)c1 | 62.4% | 26.3% | 79% | 77.3% | 38.5% | 85.3% | 93.1% | 80.9% | 34.5% | 104%
COc1ccc(CCN(CC(=O)N(CC(N)=O)C2CCC[C@@H]2OCc2ccccc2)C(=O)CN(C(=O)CN(CCc2ccc(Cl)cc2)C(=O)CN(C(=O)CN(C)Cc2ccccc2F)[C@H](C)C2CCCCC2)[C@H](C)C2CCCCC2)cc1OC (stereo not given in full) | 33.7% | 0.386% (active) | 53.5% | 33.9% | 21.5% | 15% | -41.8% (active) | 33.8% | -33% (active) | 32.5%
CCNC(=O)Oc1ccc(/C(=C(/C)Cc2ccc(OC)cc2)c2ccc(OCCN3CCCCC3)cc2)cc1 | 38.9% | 1.16% (active) | 69% | 76% | 47.5% | 55.6% | 46.2% | 58.4% | 60.9% | 67.6%
O=C(N/N=C\c1cccc([N+](=O)[O-])c1)N/N=C/c1cccc([N+](=O)[O-])c1 | 109% | 114% | 88.8% | 100% | 97.3% | 91.5% | 95.9% | 92.5% | 103% | 110%
CC1(C)CC[C@]2(CO)CC[C@]3(C)[C@H](CC[C@@H]4[C@@]5(C)CCCNC(C)(C)[C@@H]5CC[C@]43C)[C@H]2[C@H]1O | 34.3% | 17.6% | 80.1% | 97.6% | 56.1% | 64.7% | 92.8% | 95.9% | 69.4% | 93.9%
CC1=C(C(=O)Nc2nc(-c3ccc(Cl)cc3)cs2)[C@H](c2ccc(O)cc2)NC(=O)N1 | 102% | 100% | 74.3% | 107% | 93.4% | 84.4% | 99.8% | 88.8% | 95.1% | 115%
C=CCn1c(SCC(=O)Nc2ccc(/C(C)=N/O)cc2)nnc1-c1cc(-c2ccc(S(N)(=O)=O)cc2)nc2ccccc12 | 96.5% | 105% | 54.2% | 70.3% | 67.2% | 80.2% | 65.6% | 69.7% | 27% | 93.3%
O=C1c2cccc3cccc(c23)C(=O)N1C/C=C/c1ccc2c3c(cccc13)C(=O)N(CCO)C2=O | 75.3% | 87% | 58.6% | 88% | 71.1% | 51.2% | 89.9% | 91.4% | 87.3% | 84.9%
COC(=O)N1CC(Oc2ccccn2)C2CC1c1ccccc1O2 (stereo not given) | 98.8% | 103% | 98.7% | 94.5% | 104% | 94.4% | 99.4% | 89.5% | 96.8% | 94.8%
CCOC(=O)c1nn(CC(O)c2ccccc2)c(NC(=O)Nc2cccc(F)c2)c1C (stereo not given) | 98% | 101% | 108% | 97.3% | 92% | 92.5% | 96.7% | 80.8% | 98.4% | 113%
CC(=O)OC(c1ccccc1)C1CCOC1=O (stereo not given) | 97.1% | 99.5% | 79.2% | 109% | 99.1% | 100% | 102% | 87.2% | 96.7% | 113%
CC[C@]12C=CCN3CC[C@@]4(c5ccc(OC)cc5N(C)[C@H]4[C@@](O)(C(=O)OC)[C@@H]1OC(=O)CCC[P+](c1ccccc1)(c1ccccc1)c1ccccc1)[C@@H]32 | 101% | 2.42% (active) | -4.39% (active) | 11% | 4.03% (active) | 2.13% (active) | -91.5% (active) | -59.3% (active) | 8.81% (active) | 20.9%
O=C(O)c1ccc(-c2ccc(/C=N/Nc3nc(Nc4ccccc4)nc(N4CCCCC4)n3)o2)cc1 | 55.3% | 63.4% | 65.7% | 61% | 43.2% | 65.6% | 71.5% | 67.6% | 68.6% | 78.9%
COC(=O)c1c2c(n3ccccc13)C(=O)c1ccccc1C2=O | 51.4% | 55.3% | 113% | 62.5% | 61.6% | 47.2% | 18.1% | 65.7% | 49.3% | 106%
COc1ccc2c(c1)CCc1[nH]nc(-c3cc(OC)c(OC)c(OC)c3)c1-2 | 10.3% | 0.652% (active) | 36.7% | 28.7% | 5.42% (active) | 12.6% | -54.2% (active) | 28.8% | 5.34% (active) | 58%
COc1ccc(/C=C/c2ccc3ccccc3n2)c(OC)c1 | 56% | 55.6% | 78% | 83.2% | 83.1% | 66.1% | 78.3% | 65.8% | 59.6% | 81.7%
CC1=C(CCC(C)NCc2ccc(OCCCN3CCCCC3)cc2)C(C)(C)CCC1 (stereo not given) | -67.2% (active) | -81.9% (active) | -59.7% (active) | -45.7% (active) | -85.6% (active) | -56.1% (active) | -94.6% (active) | -77% (active) | -88.7% (active) | -83.4% (active)
Nc1nc(N)c2c(n1)NC(c1ccc(Cl)cc1)C1CCc3ccccc3C1=N2 (stereo not given) | 45.9% | 41.9% | 62.1% | 76.1% | 51.1% | 51.6% | 7.87% (active) | 55.2% | 56.8% | 91.3%
